From PubChem BioAssay
An excerpt weighted towards active compounds, which were near 4.2% of everything screened.
Cav32 inh = inhibitors of human Cav3.2 T-type calcium channel; O95180; Cav3.2-expressing cells, Fluo-4 calcium fluorescence FDSS; active compounds read low; B-score at 10 µM; 100,000 compounds, 4% hits; AID 449739;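 active means single-dose well whose peak fluorescence ratio is a statistical outlier from its plate by either plate-standardised score or position-corrected B-score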
Ec RNAP inh = Escherichia coli RNA polymerase inhibition; P0A8V2; 62,000 compounds, 0.2% hits; AID 559; E. coli RNA polymerase, fluorescence transcription assay; inhibition, %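 (tested at 10 µM)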; in the data active means inhibition above about 20%
Mac1 fbg enh = CD11b/CD18-fibrinogen binding enhancement; activation, % at 10 µM; 93,000 compounds, 0.07% hits; P05107+P11215; K562 CD11b/CD18 adhesion to fibrinogen, ATPlite luminescence;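 active means 10 µM primary screen giving 50% or more activity, confirmed by 40% or more on retest at that dose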
PTK2B oligo ant = Pyk2 (human) oligomerization antagonism | Q14289 | Q293 cells, Pyk2 FERM NanoBiT luminescence; active compounds read low | z-score (the deposit names both 25 µM and 10 µM) | 99,000 compounds, 0.83% hits;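 active means Z-score of -3 or lower, scaled per plate to the spread of control and sample wells; inactive means z-score above -3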;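 further: negative z-score means lost luminescence so less FERM oligomerization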
Mac1 fbg inh = CD11b/CD18-fibrinogen binding inhibition. K562 CD11b/CD18 adhesion to fibrinogen, ATPlite luminescence; Mn2+ added to activate the integrin. inhibition, % at 10 µM. 93,000 compounds, 0.54% hits;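 active means primary inhibition of 50% or more at 10 µM, then 40% or more on retest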
Numbers stand for hits.

O=C(CSc1nc2ccccc2c(=O)n1Cc1ccco1)c1ccccc1 was read as Cav32 inh inactive, Ec RNAP inh inactive, Mac1 fbg enh inactive, PTK2B oligo ant inactive and Mac1 fbg inh inactive.
For O=C(COc1ccc(Cl)cc1)N/N=C/CCc1ccccc1 the results were Cav32 inh inactive, Mac1 fbg enh inactive, PTK2B oligo ant inactive and Mac1 fbg inh inactive.
For Cc1cc2ncn(-c3ncnc4sc5c(c34)CCCC5)c2cc1C the results were Cav32 inh -5.7, Mac1 fbg enh inactive and Mac1 fbg inh inactive.
Screening COc1ccc(NC(=O)c2ccco2)cc1NC(=O)c1cccc(OC(C)C)c1 returned Cav32 inh -5.6, Ec RNAP inh inactive and PTK2B oligo ant inactive.
For COc1cccc(/C=N/NC(=O)c2ccc(OCc3cccc(Br)c3)cc2)c1 the results were Cav32 inh -5.97 and PTK2B oligo ant inactive.
Cc1ccc(NC(=O)C(Cc2ccccc2)N2C(=O)C3C4CCC(C4)C3C2=O)cc1Cl (configuration not stated) was read as Cav32 inh -5.85, Mac1 fbg enh inactive, PTK2B oligo ant inactive and Mac1 fbg inh inactive.
Cc1ccc2oc(=O)n(CCOc3ccccc3Cl)c2c1 was read as Cav32 inh inactive, Ec RNAP inh inactive, Mac1 fbg enh inactive and Mac1 fbg inh inactive.
Screening CCOc1ccc(-c2onc(C(F)(F)F)c2-c2cscn2)c(O)c1 returned Cav32 inh inactive, Mac1 fbg enh inactive, PTK2B oligo ant inactive and Mac1 fbg inh inactive.
c1ccc2[nH]c(CSc3nc4ccccc4s3)nc2c1 was read as Cav32 inh -6.4, Mac1 fbg enh inactive, PTK2B oligo ant inactive and Mac1 fbg inh inactive.
`Cc1csc(NC(C)c2nc3cc(Cl)c(Cl)cc3n2CCCO)n1` (configuration not stated) gave Cav32 inh inactive.
`Cc1ccc(CNC(=S)Nc2ccc(C)c([N+](=O)[O-])c2)cc1` gave Mac1 fbg enh inactive and Mac1 fbg inh inactive.
For COc1ccc(Cc2nnc(SCc3c(C)noc3C)n2C2CCCCC2)cc1OC the results were Cav32 inh inactive, Ec RNAP inh inactive, Mac1 fbg enh inactive, PTK2B oligo ant inactive and Mac1 fbg inh inactive.
`COCc1nc2ccccc2n1CCCOc1ccccc1` gave Cav32 inh inactive, Mac1 fbg enh inactive, PTK2B oligo ant inactive and Mac1 fbg inh inactive.
CCOC(=O)C1=C(c2ccccc2)NC(SC)=C(C#N)C1c1ccco1 (configuration not stated) was read as Cav32 inh inactive, Ec RNAP inh inactive, Mac1 fbg enh inactive, PTK2B oligo ant inactive and Mac1 fbg inh inactive.
Screening Fc1ccc(-n2nnnc2-c2cnc(-c3cccs3)nc2C(F)(F)F)cc1 returned Cav32 inh inactive, Mac1 fbg enh inactive, PTK2B oligo ant -3.7 and Mac1 fbg inh inactive.
COC(=O)[C@@H]1C[C@@]2(O)[C@@H](O)[C@@H](O)[C@@H](O)C[C@H]2N1CC1CCCCC1 was read as Cav32 inh inactive.
COc1cc(OC)cc(C(=O)N2c3ccc(F)cc3CCC2C)c1 (configuration not stated) was read as Cav32 inh -4.6, Ec RNAP inh inactive, Mac1 fbg enh inactive, PTK2B oligo ant inactive and Mac1 fbg inh inactive.
CCOC(=O)c1nnn(-c2nc(N3CCCC3)nc(N3CCCC3)n2)c1-c1ccccc1 was read as Ec RNAP inh inactive, Mac1 fbg enh inactive, PTK2B oligo ant inactive and Mac1 fbg inh inactive.
For CCn1c(SCCOc2ccc(Cl)cc2)nnc1-c1cccs1 the results were Cav32 inh -5.2, Ec RNAP inh inactive, Mac1 fbg enh inactive, PTK2B oligo ant inactive and Mac1 fbg inh inactive.
Screening Cc1cccc(C)c1NC(=S)N(c1ccccc1)C(C)C returned Mac1 fbg enh inactive and Mac1 fbg inh inactive.
O=[N+]([O-])c1ccc(-c2cnc(SC(c3ccccc3)c3ccccc3)[nH]2)cc1 was read as Mac1 fbg enh inactive and Mac1 fbg inh inactive.
For CC(C)C(NS(=O)(=O)c1ccccc1)C(=O)OCc1cc([N+](=O)[O-])cc2c1OCOC2 (configuration not stated) the results were Mac1 fbg enh inactive and Mac1 fbg inh inactive.
`Cc1[nH]nc(-c2ccc(O)cc2O)c1Oc1ccccc1` gave Cav32 inh -4.5, Ec RNAP inh inactive, Mac1 fbg enh inactive, PTK2B oligo ant inactive and Mac1 fbg inh inactive.
Screening COc1ccc(N2CCN(C(=O)CSc3nnc4n3C(C)(C)Cc3ccccc3-4)CC2)cc1 returned Ec RNAP inh inactive, Mac1 fbg enh inactive, PTK2B oligo ant inactive and Mac1 fbg inh inactive.
Screening Cc1ccc(S(=O)(=O)NC(=O)c2ccc(-c3ccc(-c4ccccc4)cc3)o2)c(C)c1 returned Cav32 inh -4.3.
For CCCNNC(=O)C(O)(c1ccccc1)c1ccccc1 the results were Mac1 fbg enh inactive and Mac1 fbg inh inactive.
Screening COC(=O)N/N=C/c1cc(Cl)cc(Cl)c1OCc1ccc(F)cc1 returned PTK2B oligo ant inactive.
Screening Cc1ccc(-n2nnnc2-c2cnc(-c3cccnc3)nc2C(F)(F)F)cc1 returned Cav32 inh inactive, Mac1 fbg enh inactive, PTK2B oligo ant inactive and Mac1 fbg inh inactive.
O=c1c2c(-c3cccs3)csc2ncn1/N=C/c1ccc(OC(F)F)cc1 was read as Cav32 inh inactive, Mac1 fbg enh inactive, PTK2B oligo ant inactive and Mac1 fbg inh inactive.
Screening O=C(Nc1ccc2c(c1)OCO2)c1c(F)cccc1F returned Cav32 inh -3.3, Ec RNAP inh inactive, Mac1 fbg enh inactive, PTK2B oligo ant inactive and Mac1 fbg inh inactive.
Screening COc1ccc(Cl)cc1NC(=O)CC(C)=O returned Cav32 inh inactive, Mac1 fbg enh inactive, PTK2B oligo ant inactive and Mac1 fbg inh inactive.
For CC(C)COc1ccc(CNC(=S)NCc2ccccc2)cc1 the results were Cav32 inh -5.63, Mac1 fbg enh inactive, PTK2B oligo ant inactive and Mac1 fbg inh inactive.
Screening CCOC(=O)Cc1ccc(NC(=O)c2ccc(C(C)(C)C)cc2)cc1 returned Cav32 inh -8.1, Mac1 fbg enh inactive, PTK2B oligo ant inactive and Mac1 fbg inh 98.
`CC(=O)SCC(=O)N=c1sc2cc(F)ccc2n1C` gave Cav32 inh -6.21, Ec RNAP inh inactive, Mac1 fbg enh inactive, PTK2B oligo ant inactive and Mac1 fbg inh inactive.
For COc1ccc2c(c1)C=C(C(=O)NCc1ccc(Cl)cc1)CO2 the results were Cav32 inh -6.7, Mac1 fbg enh inactive, PTK2B oligo ant inactive and Mac1 fbg inh inactive.
Screening Cc1cccc(NC(=O)Nc2ccc(C#N)cc2)n1 returned Cav32 inh inactive, Ec RNAP inh inactive, Mac1 fbg enh inactive and Mac1 fbg inh inactive.
Screening CCC(=O)NS(=O)(=O)c1ccc(-c2c(-c3ccccc3)noc2C)cc1 returned Cav32 inh inactive.
Cc1cccc(N2CCN(C(=O)CSCc3c(C)noc3C)CC2)c1C was read as Ec RNAP inh inactive, Mac1 fbg enh inactive, PTK2B oligo ant inactive and Mac1 fbg inh 99.
CCCOc1ccccc1Cn1c(=O)oc2ccc(C)cc21 was read as Cav32 inh -5.6, Ec RNAP inh inactive, Mac1 fbg enh inactive, PTK2B oligo ant inactive and Mac1 fbg inh inactive.
